Measurements reported in ChEMBL document CHEMBL3988442, “University of Dundee, Small-Polar-MMV Screening Library” (2021).
The whole screen tested about 48,000 compounds, of which about 13,000 (27%) showed an effect of 50% or more. This is one part of the list.

System: Wolbachia pipientis
Assay: Anti-Wolbachia Cell-Based Screen
Format: functional
Parameters: scale not given: in the data most compounds retested in dose-response had high values
Details: 5 µM

Point of comparison: `CCc1nc(C2CCCN2c2ncc(Br)cn2)no1` (centres undefined), “Percent Effect” value -1.956%. Against it:
- COC(=O)[C@@H](NC(=O)c1coc(COc2cccc(F)c2)n1)C(C)C — lower, -6.139%
- COC(=O)C(CNC(=O)Nc1nncs1)Cc1ccc(O)cc1 (centres undefined) — lower, -7.051%
- CNC(=O)c1n[nH]c2c1C(c1cccc3[nH]ccc13)CC(=O)N2 (centres undefined) — higher, 8.838%
- CCn1nc2c(cc1=O)CN(CC(=O)Nc1nnc(C)s1)CC2 — higher, 120.7%
- Cc1nc(CN2CCc3nn(C(C)C)c(=O)cc3C2)oc1C — lower, -3.167%
- CCn1nc2c(cc1=O)CN(CC(=O)Nc1nncs1)CC2 — higher, 94.86%
- CC(C)n1nc2c(cc1=O)CN(CC(=O)N(C)c1nccs1)CC2 — lower, -24.74%
- Cc1cc(NC(=O)CN2CCc3nn(C)c(=O)cc3C2)no1 — lower, -3.841%
- Cn1nc2c(cc1=O)CN(CC(=O)Nc1nncs1)CC2 — lower, -9.972%
- CCn1nc2c(cc1=O)CN(CC(=O)Nc1cc(C(C)C)no1)CC2 — lower, -9.725%
- CCn1nc2c(cc1=O)CN(CC(=O)Nc1cc(C)no1)CC2 — lower, -6.307%
- Cc1nnc(NC(=O)CN2CCc3nn(C(C)C)c(=O)cc3C2)s1 — higher, 104%
- Cc1csc(NC(=O)CN2CCc3nn(C)c(=O)cc3C2)n1 — lower, -32.21%
- CCn1nc2c(cc1=O)CN(CC(=O)Nc1nccs1)CC2 — lower, -22.28%
- Cc1nnc(NC(=O)CN2CCc3nn(C)c(=O)cc3C2)s1 — higher, 86.83%
- CC1=N[C@@]2(CC[C@@H]3CN(S(C)(=O)=O)C[C@@H]32)C(=O)N1CC(C)C — lower, -10.09%
- CCc1nnc2ccc(NCC3(O)CCOCC3)nn12 — lower, -3.397%
- CC(C)S(=O)(=O)NC(=O)CC(c1ccccc1)C(F)(F)F (centres undefined) — higher, 0.6807%
- O=C1NCCCCC1Sc1n[nH]c(=O)n1C1CC1 (centres undefined) — lower, -5.028%
- O=C1NCCCCC1Sc1ccc(F)c(F)c1 (centres undefined) — higher, 87.86%
- O=C1NCCCCC1Sc1ccc(F)cc1F (centres undefined) — higher, 103.3%
- O=C1NCCCCC1Sc1nnc(C2CC2)n1C1CC1 (centres undefined) — lower, -22.11%
- O=C1NCCCCC1SCc1coc(-c2ccc(F)cc2)n1 (centres undefined) — higher, -0.7587%
- O=C1NCCCCC1Sc1nnc(-c2cccnc2)n1C1CC1 (centres undefined) — lower, -7.436%
- O=C1NCCCCC1Sc1ccccc1F (centres undefined) — higher, 86.32%
- O=C1NCCCCC1Sc1nnc(N2CCCC2)n1C1CC1 (centres undefined) — higher, 5.697%
- O=C1NCCCCC1SCc1coc(-c2cccc(F)c2)n1 (centres undefined) — lower, -23.71%
- CCCOCC(=O)N1CCC2(CC1)c1nc[nH]c1CCN2S(C)(=O)=O — lower, -9.401%
- COc1ccc(C(=O)NCc2ccon2)cc1F — lower, -47.25%
- Cc1nc(NS(=O)(=O)c2ccc(C)c(Br)c2)no1 — lower, -20.05%
- Cc1nn(CC(=O)N2CCN(c3ccccc3F)CC2)c(C)c1Cl — higher, 4.996%
- Cc1nc(CN(C)CC2CCCN2c2cccnn2)oc1C (centres undefined) — higher, 2.068%
- Cc1cccc(C(=O)N2CCCCC2c2ccc(CN(C)C)cc2)n1 (centres undefined) — higher, -0.9167%
- CN(C)Cc1nnc(C2CCN(c3ncccn3)CC2)n1C1CC1 — lower, -3.805%
- Cc1ncc(CN(C)C)c(C2CCCN2c2ncccn2)n1 (centres undefined) — higher, 117.1%
- Cc1cccc(N2CCCC2c2nc(C)ncc2CN(C)C)n1 (centres undefined) — higher, 143.5%
- O=C(C1CNCCO1)N1CCCC(c2ccccc2)(c2ccccc2)C1 (centres undefined) — lower, -4.785%
- O=C(NCCCOC1CCCCC1)C1NCCc2[nH]cnc21 (centres undefined) — lower, -2.739%
- CCN(C(=O)COC)C(c1cccnc1)c1ccc2c(c1)CCO2 (centres undefined) — higher, 2.856%
- CCSCCNC(=O)Nc1cc(C(=O)N2CCOCC2)ccc1Cl — higher, 4.121%
- Cc1cc(C(=O)NC2(c3cccc(F)c3)CCOCC2)no1 — lower, -27.95%
- CS(=O)(=O)CCCNC1(c2cccc(F)c2)CC1 — higher, 13.79%
- CC(C)(CO)CCCNC(=O)NC1(C)Cc2ccccc2C1 — higher, 128.7%
- CC(C)(CO)CCCNC(=O)NC1(c2cccc(F)c2)CC1 — higher, 104.1%
- COCCNC(=O)NC1(c2nc(C)no2)CCCCC1 — higher, -1.61%
- COCCNC(=O)C1(c2ccccc2C)CCOCC1 — higher, 3.195%
- O=C(Nc1ccccc1F)NC1(CO)CCOCC1 — higher, 2.484%
- CC(C)(CO)CCCNC(=O)NC1(c2ccccc2F)CC1 — higher, 114.3%
- CC(C)(CO)CCCNC(=O)N1CCc2c(F)ccc(F)c2C1 — higher, 36.67%
- COCCNC(=O)NC1(c2ccccc2F)CC1 — higher, 110%
- CN(Cc1ccccc1)C1(C(=O)NC(C)(C)CO)Cc2ccccc2C1 — higher, 8.937%
- O=C(NCCCc1ccc(O)cc1)C1(O)Cc2ccccc2C1 — higher, -1.893%
- CC(C)c1noc([C@@H]2C[C@H](NS(=O)(=O)Cc3ccccc3)CN2C)n1 — lower, -6.361%
- CC(C)(O)CCc1ccc(C(=O)NCCC2CCCOC2)cc1 (centres undefined) — lower, -14.7%
- O=C1CC[C@@H](C(=O)N2CCC(Cn3cc(C4CCCCC4)nn3)CC2)N1 — lower, -19.31%
- CCc1cnc(CN2C(=O)CC3(CCSC3)C2=O)o1 (centres undefined) — higher, -1.105%
- CCn1cncc1C1CC(=O)Nc2c1c(C)nn2C (centres undefined) — lower, -2.495%
- O=S(=O)(c1cccnc1)N1C[C@@H]2CC[C@H](C1)N(Cc1ccccn1)C2 — higher, 0.4176%
- Cc1ccc(NC2(C(=O)NCCCc3c(C)n[nH]c3C)CCCC2)cc1 — higher, 12.56%
- COc1ncccc1NC(=O)NC(C)(C)c1ncc(C)s1 — higher, 4.256%
- CCN1CC(C(=O)N2CCc3cc(C(N)=O)n(C)c3C2)CC1=O (centres undefined) — higher, 10.03%
- CCc1nnc2n1CC(CNc1cnc3ccccc3n1)CC2 (centres undefined) — lower, -8.213%
- NC(=O)CN1CCC(C(=O)NCc2nc(-c3ccc(F)cc3)cs2)CC1 — higher, 0.3881%
- OCCN1CCC(c2csc(Nc3cnccn3)n2)CC1 — higher, 83.21%
- NC(=O)CN1CCC(c2csc(Nc3cnccn3)n2)CC1 — higher, 117.3%
- NC(=O)CN1CCCC1c1csc(Nc2cnccn2)n1 (centres undefined) — higher, 66.85%
- COc1ccccc1CNC(=O)C(C)N1CC(n2cc(C)cn2)C1 (centres undefined) — lower, -24.87%
- CN(C)c1cc2c(nn1)CCN(C(=O)c1cc3c(s1)CCOC3)C2 — lower, -8.36%
